# This is part of a sample that, as a whole, favours compounds with a hit. Of some 83,000 tested, about 20% had one in any assay.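 Cell lines were cultured in 96-well plates, exposed to a single compound concentration, and assessed for percent growth 48 hours later.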 Calls of active or inactive are those of the source. The calls were made as follows: active = growth percent below 10; inactive = the rest.
# Tested on: LOX IMVI melanoma
# Experiment: NCI-60 one-dose screen, 48 h (100 = growth as untreated, 0 = no growth, -100 = all killed)
# Settings: 10 µM unless noted
row,SMILES,growth
1,Cc1ccc2c(C(C[N+](=O)[O-])c3ccco3)c(-c3ccccc3)[nH]c2c1 (stereo unspecified),23.5% (inactive)
2,NC(=O)c1cc(Br)ccc1NC(=O)/C=C/c1ccccc1,52.1% (inactive)
3,O=C1c2cccc3cccc(c23)C(=O)N1CCCCN1CCN(CCCCOc2ccc(-c3nc4ccc(N5CCOCC5)cc4[nH]3)cc2)CC1,93.7% (inactive)
4,Cc1cc(C)nc(SC2=C(Nc3cccc(Cl)c3)C(=O)N(Cc3ccccc3)C2=O)n1,67.6% [30 µM] (inactive)
5,CN(C)C(=S)N=Nc1c(O)[nH]c2ccccc12,14% (inactive)
6,O=C1/C(=C/c2ccc3c(c2)OCO3)SC(=S)N1CCc1ccc(O)cc1,91.3% (inactive)
7,N#Cc1cnn(-c2nc3c(Cl)cccc3s2)c1N,81.4% (inactive)
8,Nc1ccn(-c2ccc(Br)cc2)c(=O)n1,105% (inactive)
9,Cc1ccc(C2=NN3C(C2)c2cc(Br)ccc2OC32CCN(Cc3ccccc3)CC2)o1 (stereo unspecified),94.4% (inactive)
10,COc1ccc(C(=O)COc2ccc(/C=C3\COc4ccc(OC)cc4C3=O)cc2)cc1,80.7% (inactive)
11,CCN(CC)c1ccc(-c2cc(-c3cc(OC)c(OC)c(OC)c3)nc(N3CCOCC3)c2C#N)cc1,-77.3% (active)
12,Cn1cc(-c2nonc2-c2cn(C)c3ccc(F)cc23)c2ccccc21,34.8% (inactive)
13,COc1ccc(C(=O)COc2cccc(/C=C3\CSc4ccccc4C3=O)c2)cc1,-100% (active)
14,CCn1c(Cc2ccccc2Nc2c(Cl)cccc2Cl)nnc1SCC(=O)NN1C(=O)/C(=C/c2cc(OC)c(O)c(OC)c2)SC1=S,26.8% (inactive)
15,O=C1c2ccccc2C(=O)c2c(N=Nc3[nH]c(=S)[nH]c3O)cccc21,34.1% (inactive)
16,C#CCOc1ccc2ncnc(N3CCC(NC(=O)CCl)CC3)c2c1,78.1% [8.25 µM] (inactive)
17,Cc1cc2c3ccccc3ccc2[n+]2ccccc12,74.4% (inactive)
18,Cc1ccc(/C=C2\SC(=S)N(CC(=O)NCCCN3CCOCC3)C2=O)cc1,91.7% (inactive)
19,CC(=O)O[C@H]1[C@@H]2OC(=O)C(CSc3ccccc3)[C@@H]2C[C@H]2O[C@]2(C)CC/C=C(\C)CCC[C@@H]1C (stereo partly specified),28.4% (inactive)

row,SMILES,growth
1,Cc1cc2nc(NC(=O)CN3CCN(CCN4C(=O)c5cccc6cccc(c56)C4=O)CC3)sc2cc1C,77.9% (inactive)
2,CC(=O)Oc1ccc(Cl)cc1CN(C(C)=O)C1CCCCC1,114% (inactive)
3,O=C(NCCN1CCOCC1)Nc1ccc(-c2cc3c(Nc4ccc(Oc5cccc(C(F)(F)F)c5)c(Cl)c4)ncnc3s2)cc1,-86.6% (active)
4,Cn1ccnc1C(=O)/C=C/c1ccccc1,18.3% (inactive)
5,Brc1ccc(-c2csc(Nc3ccccn3)n2)cc1,214% (inactive)
6,COc1ccc2c(c1)O/C(=C\c1cccc(OCC(=O)Nc3nc4c(s3)CCCC4)c1)C2=O,-100% (active)
7,C=CCSSC1N=CNc2nc[nH]c21 (stereo unspecified),7.74% (active)
8,COc1ccc(S(=O)(=O)N2CCCCCC2)cc1NC(=O)c1[nH]c(C)c2c1CCCCC2=O,-33.6% (active)
9,Cc1ccc(C(SCC(N)C(=O)O)(c2ccccc2)c2ccc(C)cc2)cc1 (stereo unspecified),41.7% (inactive)
10,O=C(O)c1ccc(NC(=O)c2ccc(-c3cccc([N+](=O)[O-])c3)o2)cc1,95.3% (inactive)
11,CC1=CC(C)(C)Nc2ccc(Cc3ccc4c(c3)C(C)=CC(C)(C)N4)cc21,88.7% (inactive)
12,COc1ccc(C2CC(c3ccc4ccccc4c3)=NN2/C=C2\SC(=S)N(NC(=O)Cc3ccccc3Nc3c(Cl)cccc3Cl)C2=O)cc1 (stereo unspecified),37.1% (inactive)
13,Cn1c(NCCc2ccc(O)c(O)c2)nc2c1c(=O)n(Cc1ccc(Br)cc1)c(=O)n2C,87.9% (inactive)
14,Cc1ccc2c(c1)C(=O)/C(=C/c1cccc(OCC(=O)c3ccc(Cl)cc3)c1)CS2,75.3% (inactive)
15,COC(=O)c1ccc(NC(=O)c2ccc(-c3cccc([N+](=O)[O-])c3)o2)cc1,96.1% (inactive)
16,COc1cc(C(=O)/C=C/c2cccnc2Nc2ccc(Cl)cc2)cc(OC)c1OC,-65.5% (active)
17,Cc1cc(C)nc(SC2=C(Nc3cc(Cl)ccc3O)C(=O)N(Cc3ccccc3)C2=O)n1,71.1% [30 µM] (inactive)
18,CC(C)CSc1nc(N)nc2c1ncn2C1OC(CO)C(O)C1O (stereo unspecified),95.3% (inactive)
19,O=C1NC(=Nc2ccc(O)cc2)S/C1=C\c1cccc(Cl)c1,53.4% (inactive)

# Tested on: SK-MEL-28 melanoma
# Experiment: as above
# Settings: 10 µM unless noted
row,SMILES,growth
1,Cc1ccc2c(C(C[N+](=O)[O-])c3ccco3)c(-c3ccccc3)[nH]c2c1 (stereo unspecified),60.3% (inactive)
2,NC(=O)c1cc(Br)ccc1NC(=O)/C=C/c1ccccc1,42.2% (inactive)
3,O=C1c2cccc3cccc(c23)C(=O)N1CCCCN1CCN(CCCCOc2ccc(-c3nc4ccc(N5CCOCC5)cc4[nH]3)cc2)CC1,81.5% (inactive)
4,Cc1cc(C)nc(SC2=C(Nc3cccc(Cl)c3)C(=O)N(Cc3ccccc3)C2=O)n1,93.2% [30 µM] (inactive)
5,CN(C)C(=S)N=Nc1c(O)[nH]c2ccccc12,37.5% (inactive)
6,O=C1/C(=C/c2ccc3c(c2)OCO3)SC(=S)N1CCc1ccc(O)cc1,104% (inactive)
7,N#Cc1cnn(-c2nc3c(Cl)cccc3s2)c1N,102% (inactive)
8,Nc1ccn(-c2ccc(Br)cc2)c(=O)n1,137% (inactive)
9,Cc1ccc(C2=NN3C(C2)c2cc(Br)ccc2OC32CCN(Cc3ccccc3)CC2)o1 (stereo unspecified),102% (inactive)
10,COc1ccc(C(=O)COc2ccc(/C=C3\COc4ccc(OC)cc4C3=O)cc2)cc1,94.5% (inactive)
11,CCN(CC)c1ccc(-c2cc(-c3cc(OC)c(OC)c(OC)c3)nc(N3CCOCC3)c2C#N)cc1,21.8% (inactive)
12,Cn1cc(-c2nonc2-c2cn(C)c3ccc(F)cc23)c2ccccc21,63.3% (inactive)
13,COc1ccc(C(=O)COc2cccc(/C=C3\CSc4ccccc4C3=O)c2)cc1,-62.3% (active)
14,CCn1c(Cc2ccccc2Nc2c(Cl)cccc2Cl)nnc1SCC(=O)NN1C(=O)/C(=C/c2cc(OC)c(O)c(OC)c2)SC1=S,45.7% (inactive)
15,O=C1c2ccccc2C(=O)c2c(N=Nc3[nH]c(=S)[nH]c3O)cccc21,52% (inactive)
16,C#CCOc1ccc2ncnc(N3CCC(NC(=O)CCl)CC3)c2c1,77.5% [8.25 µM] (inactive)
17,Cc1cc2c3ccccc3ccc2[n+]2ccccc12,14.9% (inactive)
18,Cc1ccc(/C=C2\SC(=S)N(CC(=O)NCCCN3CCOCC3)C2=O)cc1,100% (inactive)
19,CC(=O)O[C@H]1[C@@H]2OC(=O)C(CSc3ccccc3)[C@@H]2C[C@H]2O[C@]2(C)CC/C=C(\C)CCC[C@@H]1C (stereo partly specified),37.7% (inactive)

row,SMILES,growth
1,Cc1cc2nc(NC(=O)CN3CCN(CCN4C(=O)c5cccc6cccc(c56)C4=O)CC3)sc2cc1C,106% (inactive)
2,CC(=O)Oc1ccc(Cl)cc1CN(C(C)=O)C1CCCCC1,106% (inactive)
3,O=C(NCCN1CCOCC1)Nc1ccc(-c2cc3c(Nc4ccc(Oc5cccc(C(F)(F)F)c5)c(Cl)c4)ncnc3s2)cc1,-49.8% (active)
4,Cn1ccnc1C(=O)/C=C/c1ccccc1,30.1% (inactive)
5,Brc1ccc(-c2csc(Nc3ccccn3)n2)cc1,149% (inactive)
6,COc1ccc2c(c1)O/C(=C\c1cccc(OCC(=O)Nc3nc4c(s3)CCCC4)c1)C2=O,114% (inactive)
7,C=CCSSC1N=CNc2nc[nH]c21 (stereo unspecified),114% (inactive)
8,COc1ccc(S(=O)(=O)N2CCCCCC2)cc1NC(=O)c1[nH]c(C)c2c1CCCCC2=O,49.8% (inactive)
9,Cc1ccc(C(SCC(N)C(=O)O)(c2ccccc2)c2ccc(C)cc2)cc1 (stereo unspecified),30% (inactive)
10,O=C(O)c1ccc(NC(=O)c2ccc(-c3cccc([N+](=O)[O-])c3)o2)cc1,107% (inactive)
11,CC1=CC(C)(C)Nc2ccc(Cc3ccc4c(c3)C(C)=CC(C)(C)N4)cc21,104% (inactive)
12,COc1ccc(C2CC(c3ccc4ccccc4c3)=NN2/C=C2\SC(=S)N(NC(=O)Cc3ccccc3Nc3c(Cl)cccc3Cl)C2=O)cc1 (stereo unspecified),57% (inactive)
13,Cn1c(NCCc2ccc(O)c(O)c2)nc2c1c(=O)n(Cc1ccc(Br)cc1)c(=O)n2C,82.6% (inactive)
14,Cc1ccc2c(c1)C(=O)/C(=C/c1cccc(OCC(=O)c3ccc(Cl)cc3)c1)CS2,123% (inactive)
15,COC(=O)c1ccc(NC(=O)c2ccc(-c3cccc([N+](=O)[O-])c3)o2)cc1,100% (inactive)
16,COc1cc(C(=O)/C=C/c2cccnc2Nc2ccc(Cl)cc2)cc(OC)c1OC,-80.4% (active)
17,Cc1cc(C)nc(SC2=C(Nc3cc(Cl)ccc3O)C(=O)N(Cc3ccccc3)C2=O)n1,106% [30 µM] (inactive)
18,CC(C)CSc1nc(N)nc2c1ncn2C1OC(CO)C(O)C1O (stereo unspecified),112% (inactive)
19,O=C1NC(=Nc2ccc(O)cc2)S/C1=C\c1cccc(Cl)c1,94.7% (inactive)
